Assay [1] can be described thus: ACEA_ER_80hr: ACEA Biosciences xCELLigence Real-Time Cell Analysis on Estrogen Receptor Agonism for Proliferation (AID 2282667; active = hit-call score of the fitted dose curve at least 0.9, where 1 is the maximum). To be noted: T47D proliferation, impedance (xCELLigence), 80 h. In outline:
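Real-time impedance growth kinetics of human T-47D breast cells read 80 h after dosing, gain-of-signal fitted relative to DMSO. Compounds: 1:4 serial series, top final concentration 100 uM, n = 2.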

Assay [2] in a line: ATG_CRE_CIS: Attagene CIS-FACTORIAL HepG2 Assay for human cAMP Responsive Element (CRE) binding protein 3 (AID 2282926). To be noted: HepG2 CRE cis-reporter, Attagene multiplexed mRNA; actives raise or lower the signal. In outline: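 Multiplexed transcription-unit reporters transfected into HepG2; 24 h dosing; RT-PCR/capillary electrophoresis fluorescence read-out; bidirectional fit vs DMSO.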

For assay [3], the target named is CCAAT/enhancer-binding protein beta (Homo sapiens) (UniProt P17676). Put plainly: ATG_C_EBP_CIS: Attagene CIS-FACTORIAL HepG2 Assay for human CCAAT/Enhancer Binding Protein (C/EBP) beta (AID 2282927). To be noted: HepG2 Attagene cis-factorial transcription factor reporter; actives raise or lower the signal. The method, boiled down:
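HepG2, transient MRTU transfection, 24 h treatment. RT-PCR plus CE fluorescence; DMSO negative control, bidirectional fit.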

A short description of assay [4]: ATG_CMV_CIS: Attagene CIS-FACTORIAL HepG2 Assay for human CMV (Internal Marker) (AID 2282928).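 Note: endpoint acts as a background internal control marker rather than a target.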 To be noted: HepG2 CMV promoter reporter, transcription factor profiling; actives raise or lower the signal. The method, boiled down:
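Endogenous transcription factor activity read in HepG2 via transfected cis-promoter reporter units. After 24 h dosing, reporter mRNA measured by RT-PCR/capillary electrophoresis; gain or loss of signal fit relative to DMSO.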

Assay [5] is described as follows: ATG_DR4_LXR_CIS: Attagene CIS-FACTORIAL HepG2 Assay for human Liver X Receptor (LXR), DR4 submotif (AID 2282929). To be noted: HepG2 Attagene DR4 cis-reporter, mRNA transcription; actives raise or lower the signal. In outline:
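Readout: reporter transcript fluorescence after RT-PCR and capillary electrophoresis, fitted bidirectionally against DMSO controls. Human HepG2 liver cells carried transiently transfected multiplexed reporter constructs; endogenous transcription factor activity measured 24 h post-dosing.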

For assay [6], the target named is Aryl hydrocarbon receptor (Homo sapiens) (UniProt P35869). Put plainly: ATG_Ahr_CIS: Attagene CIS-FACTORIAL HepG2 Assay for human Aryl Hydrocarbon Receptor (Ahr) (AID 2282930). To be noted: HepG2 AhR cis-factorial reporter transcription; actives raise or lower the signal. The method, boiled down: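 Endogenous factor activity is tracked through cis-promoter reporter units transfected into HepG2 cells. Transcript levels at 24 h are read by fluorescent RT-PCR and capillary electrophoresis, with activity in either direction scored relative to DMSO.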

Assay [7] in a line: ATG_AP_1_CIS: Attagene CIS-FACTORIAL HepG2 Assay for human Activator Protein 1 (AP-1) (AID 2282931). Particulars: HepG2 Attagene cis-factorial AP-1 reporter mRNA; actives raise or lower the signal. The method, boiled down: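 Reporter transcripts were measured 24 h after dosing by RT-PCR and capillary electrophoresis of fluorescent fragments. Cells: HepG2 carrying transfected cis-regulated reporter constructs reading endogenous factor activity. Gain or loss fitted against DMSO.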

Assay [8] in a line: ATG_AP_2_CIS: Attagene CIS-FACTORIAL HepG2 Assay for human Activator Protein 2 (AP-2) (AID 2282932). To be noted: HepG2 AP-2 cis-reporter, Attagene transcription factor profiling; actives raise or lower the signal. The method, boiled down:
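HepG2 cells transiently transfected with cis-element reporter units and exposed for 24 h. Reporter mRNA measured by RT-PCR, FAM labelling, HpaI digestion and capillary electrophoresis. Changes in either direction fitted relative to DMSO.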

Assay [9] in a line: ATG_BRE_CIS: Attagene CIS-FACTORIAL HepG2 Assay for human Bone Morphogenetic Protein (BMP) Response Element (BRE) (AID 2282933). To be noted: HepG2 BMP response element reporter, Attagene transcription factor profiling; actives raise or lower the signal. In outline: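 Multiplexed cis-reporter assay, HepG2, 24 h exposure. mRNA from reporter units quantified via RT-PCR/CE; DMSO baseline; bidirectional curve fit.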

The target of assay [10] is Retinoic acid receptor alpha (Homo sapiens) (UniProt P10276). Put plainly: ATG_DR5_RAR_CIS: Attagene CIS-FACTORIAL HepG2 Assay for human Retinoic Acid Receptor Alpha (RARE), DR5 submotif (AID 2282934).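 For AC50: reporter responds to endogenous RAR alpha beta and gamma in HepG2 not RARA alone.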 To be noted: HepG2 Attagene cis-factorial RARE DR5 reporter, mRNA; actives raise or lower the signal. In outline: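 After 24 h of chemical exposure, transiently transfected HepG2 cells were lysed for total RNA; the DR5-regulated reporter transcript was quantified via RT-PCR and capillary electrophoresis, with activity fitted bidirectionally against DMSO.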

Assay [11] has as its target Transcription factor E2F1 (Homo sapiens) (UniProt Q01094). Put plainly: ATG_E2F_CIS: Attagene CIS-FACTORIAL HepG2 Assay for human E2F Transcription Factor 1 (AID 2282935). To be noted: HepG2 Attagene cis-reporter, E2F reporter RNA transcripts; actives raise or lower the signal. In outline:
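Endogenous E2F1 activity read through cis-promoter reporter units transfected into HepG2. After 24 h compound treatment, reporter mRNA measured by RT-PCR, HpaI digestion and capillary electrophoresis. Bidirectional fit versus DMSO.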

Assay [12] can be described thus: ATG_E_Box_CIS: Attagene CIS-FACTORIAL HepG2 Assay for human Enhancer Box (E-box) (AID 2282936). To be noted: HepG2 E-box cis-reporter transcription, actives raise or lower the signal. In outline:
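HepG2 cells transiently transfected with multiplexed cis-element reporter units, dosed 24 h; reporter mRNA quantified by RT-PCR, 6-FAM labelling, HpaI digestion and capillary electrophoresis. E-box (USF1) signal fitted bidirectionally vs DMSO.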

Assay [13] is described as follows: ATG_M_61_CIS: Attagene CIS-FACTORIAL HepG2 Assay for M61 Transcription Factor (Internal Marker) (AID 2282937). Particulars: HepG2 Attagene CIS-FACTORIAL M61 internal marker reporter; actives raise or lower the signal. The method, boiled down:
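Readout: fluorescent reporter mRNA fragments resolved by capillary electrophoresis after RT-PCR. Transiently transfected human HepG2 cells carried MRTU constructs reporting endogenous TF activity; 24 h chemical exposure; gain or loss of signal fitted relative to DMSO.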

Assay [14] is described as follows: ATG_EGR_CIS: Attagene CIS-FACTORIAL HepG2 Assay for human Early Growth Response 1 (EGR1) (AID 2282938). To be noted: HepG2 Attagene CIS-FACTORIAL EGR reporter mRNA; actives raise or lower the signal. The method, boiled down:
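Read-out: fluorescent reporter-mRNA fragments resolved by capillary electrophoresis after RT-PCR, 24 h post-dose in transiently transfected HepG2. Endogenous transcription-factor activity reported via cis-element-regulated reporter units; gain or loss fitted relative to DMSO.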

The nature of assay [15]: ATG_M_19_CIS: Attagene CIS-FACTORIAL HepG2 Assay for M19 Transcription Factor (Internal Marker) (AID 2282939). Particulars: HepG2 Attagene CIS-FACTORIAL M19 internal marker reporter; actives raise or lower the signal. In outline:
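Signals come from fluorescence of labelled reporter-specific PCR fragments resolved by capillary electrophoresis, following 24 h treatment of HepG2 cells transfected with cis-promoter reporter units; activity was fitted in both directions relative to DMSO.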

Assay [16] can be described thus: ATG_ERE_CIS: Attagene CIS-FACTORIAL HepG2 Assay for Estrogen Response Element (ERE) (AID 2282940). Particulars: HepG2 ERE cis-reporter, Attagene RNA transcript; actives raise or lower the signal. The method, boiled down:
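Fluorescence of capillary-separated, FAM-labelled reporter cDNA fragments indicates reporter mRNA levels in HepG2 cells exposed to chemicals for 24 h. Transient transfection with cis-regulated units; data fitted in both directions against DMSO.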

Assay [17] is described as follows: ATG_Ets_CIS: Attagene CIS-FACTORIAL HepG2 Assay for human Erythroblast Transformation Specific (ETS) (AID 2282941). Particulars: HepG2 ETS cis-reporter transcription, actives raise or lower the signal. In outline:
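Steps: transfect HepG2 with multiple reporter units; treat compound 24 h; isolate RNA, DNase-treat, reverse-transcribe; PCR-amplify, label with 6-FAM, digest with HpaI; separate by capillary electrophoresis. Activity fitted both directions versus DMSO.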

Assay [18] concerns the target Hepatocyte nuclear factor 3-beta (Homo sapiens) (UniProt Q9Y261). Put plainly: ATG_FoxA2_CIS: Attagene CIS-FACTORIAL HepG2 Assay for human Forkhead box A2 (FOXA2) (AID 2282942). Particulars: HepG2 cis-reporter transcription factor activity, 24 h; actives raise or lower the signal. In outline:
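Readout: fluorescent reporter transcripts resolved by capillary electrophoresis after RT-PCR. Transiently transfected HepG2, 24 h compound exposure, endogenous TF activity at cis promoter elements. Gain or loss of signal fitted relative to DMSO.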

Assay [19] is described as follows: ATG_FoxO_CIS: Attagene CIS-FACTORIAL HepG2 Assay for human Forkhead box O (FoxO) (AID 2282943). To be noted: HepG2 Attagene cis-reporter, FoxO element, mRNA; actives raise or lower the signal. The method, boiled down: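 Transfected HepG2 reporter cells exposed to test chemical for 24 h; reporter RNA measured by reverse transcription, PCR and fluorescent capillary electrophoresis; curves fitted for increases and decreases against DMSO.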

Assay [20] in a line: ATG_GATA_CIS: Attagene CIS-FACTORIAL HepG2 Assay for human GATA Binding Protein (AID 2282944). Particulars: HepG2 GATA cis-element reporter, Attagene multiplex mRNA; actives raise or lower the signal. In outline: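 After transfecting HepG2 cells with multiple cis-regulated reporter units, chemicals are dosed for 24 h; isolated RNA undergoes RT-PCR and fluorescent labeling before capillary electrophoresis, with activity expressed against DMSO.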

Inconclusive results are not listed. The source made the active and inactive calls. Rule for the calls, unless noted: active = hit-call score of the fitted dose curve at least 0.9, where 1 is the maximum; inactive = score below 0.9.

Sequence of CCAAT/enhancer-binding protein beta (Homo sapiens) (P17676 whole entry, looked up): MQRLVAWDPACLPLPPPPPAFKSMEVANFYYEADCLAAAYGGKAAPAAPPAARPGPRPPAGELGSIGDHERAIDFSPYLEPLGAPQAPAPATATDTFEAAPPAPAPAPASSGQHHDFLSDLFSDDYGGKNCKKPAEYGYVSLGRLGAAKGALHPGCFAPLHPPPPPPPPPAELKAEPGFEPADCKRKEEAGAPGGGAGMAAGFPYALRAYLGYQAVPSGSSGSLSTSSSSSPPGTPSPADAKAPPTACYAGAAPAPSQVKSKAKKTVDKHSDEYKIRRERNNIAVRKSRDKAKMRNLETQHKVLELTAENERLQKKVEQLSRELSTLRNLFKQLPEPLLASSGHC
Sequence of Transcription factor E2F1 (Homo sapiens) (Q01094 whole entry, looked up): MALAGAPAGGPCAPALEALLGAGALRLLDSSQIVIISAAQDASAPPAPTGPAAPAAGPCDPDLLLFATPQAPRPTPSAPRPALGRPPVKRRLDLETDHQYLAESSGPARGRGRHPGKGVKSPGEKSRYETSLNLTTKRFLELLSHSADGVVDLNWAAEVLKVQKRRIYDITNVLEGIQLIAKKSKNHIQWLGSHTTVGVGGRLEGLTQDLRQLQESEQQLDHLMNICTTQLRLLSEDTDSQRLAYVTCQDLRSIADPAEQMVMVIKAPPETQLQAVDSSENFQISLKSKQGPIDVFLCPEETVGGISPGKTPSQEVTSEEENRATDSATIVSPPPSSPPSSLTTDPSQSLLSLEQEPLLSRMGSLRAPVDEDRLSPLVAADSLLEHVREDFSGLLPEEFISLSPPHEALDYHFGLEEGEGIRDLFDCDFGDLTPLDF
Sequence of Hepatocyte nuclear factor 3-beta (Homo sapiens) (Q9Y261 whole entry, looked up): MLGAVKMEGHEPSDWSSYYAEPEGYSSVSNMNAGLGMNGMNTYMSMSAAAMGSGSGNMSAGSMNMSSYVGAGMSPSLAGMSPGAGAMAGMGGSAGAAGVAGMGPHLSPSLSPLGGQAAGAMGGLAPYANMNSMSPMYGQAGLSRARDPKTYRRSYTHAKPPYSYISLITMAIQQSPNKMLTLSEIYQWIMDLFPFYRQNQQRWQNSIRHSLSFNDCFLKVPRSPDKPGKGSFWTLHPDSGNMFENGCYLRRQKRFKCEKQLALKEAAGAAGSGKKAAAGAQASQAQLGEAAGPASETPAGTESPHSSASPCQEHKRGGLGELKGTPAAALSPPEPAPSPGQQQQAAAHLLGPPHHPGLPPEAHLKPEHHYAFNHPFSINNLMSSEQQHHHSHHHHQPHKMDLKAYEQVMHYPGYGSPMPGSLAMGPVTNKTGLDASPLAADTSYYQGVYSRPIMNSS
Sequence of Aryl hydrocarbon receptor (Homo sapiens) (P35869 whole entry, looked up): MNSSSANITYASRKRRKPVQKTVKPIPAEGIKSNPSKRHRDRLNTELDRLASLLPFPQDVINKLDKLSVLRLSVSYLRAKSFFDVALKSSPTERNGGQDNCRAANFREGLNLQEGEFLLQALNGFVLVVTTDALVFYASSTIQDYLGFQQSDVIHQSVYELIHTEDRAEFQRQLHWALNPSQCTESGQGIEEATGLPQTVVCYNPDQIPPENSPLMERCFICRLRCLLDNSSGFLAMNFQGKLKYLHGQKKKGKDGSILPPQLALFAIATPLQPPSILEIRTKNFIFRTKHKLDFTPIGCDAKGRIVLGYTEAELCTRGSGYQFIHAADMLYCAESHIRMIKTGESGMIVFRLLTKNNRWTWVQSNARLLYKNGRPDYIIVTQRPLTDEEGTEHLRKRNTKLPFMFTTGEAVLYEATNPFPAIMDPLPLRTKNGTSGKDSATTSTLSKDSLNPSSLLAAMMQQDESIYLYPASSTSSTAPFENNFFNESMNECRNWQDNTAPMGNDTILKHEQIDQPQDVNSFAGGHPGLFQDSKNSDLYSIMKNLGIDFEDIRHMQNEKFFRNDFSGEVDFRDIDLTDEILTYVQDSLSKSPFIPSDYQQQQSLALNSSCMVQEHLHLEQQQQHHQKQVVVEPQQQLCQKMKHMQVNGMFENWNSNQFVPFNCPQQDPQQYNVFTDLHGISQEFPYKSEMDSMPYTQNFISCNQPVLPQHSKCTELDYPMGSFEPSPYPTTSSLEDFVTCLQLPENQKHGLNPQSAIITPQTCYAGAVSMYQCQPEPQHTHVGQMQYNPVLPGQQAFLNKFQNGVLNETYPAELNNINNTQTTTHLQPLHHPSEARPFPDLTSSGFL
Sequence of Retinoic acid receptor alpha (Homo sapiens) (P10276 whole entry, looked up): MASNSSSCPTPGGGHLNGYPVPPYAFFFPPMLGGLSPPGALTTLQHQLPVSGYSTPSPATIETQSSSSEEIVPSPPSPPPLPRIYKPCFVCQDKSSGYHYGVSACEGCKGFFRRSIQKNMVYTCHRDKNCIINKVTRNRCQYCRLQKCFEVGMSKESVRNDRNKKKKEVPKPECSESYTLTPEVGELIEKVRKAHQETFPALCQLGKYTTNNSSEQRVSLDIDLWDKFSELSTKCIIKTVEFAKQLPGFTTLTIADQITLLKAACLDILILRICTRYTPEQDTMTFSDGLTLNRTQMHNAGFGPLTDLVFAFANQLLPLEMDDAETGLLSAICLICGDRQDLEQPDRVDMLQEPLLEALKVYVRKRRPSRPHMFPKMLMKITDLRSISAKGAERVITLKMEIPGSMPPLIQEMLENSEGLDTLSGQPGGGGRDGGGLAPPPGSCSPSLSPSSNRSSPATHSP

In the case of `CCOC(OCC)OCC`, the compound was called inactive in assay [1], in [2], in [3], in [4], in assay [5] and in assay [7]. Besides, the call in assay [8], in assay [9], in [10], in assay [11], in [12] and in assay [13] was inactive. Moreover, the outcome in [14], in [15], in [16], in assay [17], in assay [18] and in assay [19] was inactive. The compound was classed as inactive in assay [20]. In addition, in [6], the AC50 (commonly the concentration giving half of the maximal activity seen) is 31.6 µM (active).
For `C[C@]12CC[C@H]3C(=CCc4cc(O)ccc43)[C@@H]1CCC2=O`, the AC50 in assay [1] was 0.00143 µM (active); in assay [16], 0.0626 µM (active). Also, the call in assay [2], in [3], in [4], in assay [5], in assay [6] and in [7] was inactive. Also, the call in assay [8], in [9], in [10], in [11], in assay [12] and in [13] was inactive. In addition, the compound was classed as inactive in [14], in assay [15], in assay [17], in assay [18], in assay [19] and in [20].
Turning to `OCCCCl`, the outcome in assay [1], in assay [2], in assay [3], in assay [4], in assay [5] and in assay [6] was inactive. Also, the compound was classed as inactive in assay [7], in assay [8], in [9], in assay [10], in assay [11] and in [12]. Also, the result in assay [13], in assay [14], in assay [15], in assay [16], in assay [17] and in assay [18] was inactive. The compound was called inactive in assay [19] and in [20].
On to `CCCCCCCCCCCCCCCCC`, for which the values for the AC50 in [1] and in assay [16] were 10.5 µM (active) and 25.6 µM (active), respectively. The call in assay [2], in assay [3], in assay [4], in assay [5], in assay [6] and in [7] was inactive. Also, the call in [8], in assay [9], in assay [10], in assay [11], in assay [12] and in [13] was inactive. In addition, the call in [14], in [15], in assay [17], in assay [18], in [19] and in [20] was inactive.
With `COCCOCCC[Si](C)(O[Si](C)(C)C)O[Si](C)(C)C`, the AC50 in assay [1] is 0.437 µM (active); in assay [5], 54.1 µM (active); in [7] it was 1.53 µM (active); in [8], 60.1 µM (active); in assay [9], 9.13 µM (active); in assay [10] it was 8.84 µM (active). Moreover, the outcome in assay [2], in assay [3], in [4], in assay [6], in assay [11] and in [12] was inactive. Further, the compound was called inactive in assay [13], in assay [14], in assay [15], in assay [16], in assay [17] and in assay [18]. Moreover, the compound was called inactive in assay [19] and in assay [20].
`Cc1cc(O)c(C(C)(C)C)cc1C(C)(C)C`: the compound was called inactive in assay [1], in [2], in [3], in assay [5], in [6] and in assay [8]. The compound was classed as inactive in assay [9], in assay [10], in [11], in [13], in [14] and in assay [15]. Moreover, the compound was called inactive in assay [16], in assay [17], in [18], in assay [19] and in assay [20]. The AC50 in [4] is 9.14 µM (active); in assay [7], 11.1 µM (active); in assay [12], 13.9 µM (active).

The values are drawn from PubChem BioAssay (EPA / NIEHS).
